Experimental data: publication PMC5540273 (PLoS ONE, 2017)

Key:
Details in all cases: concentration: 1 μM, replicates: in singlicate; n = 1
[1] = tested on: BMX
[2] = tested on: BRAF
[3] = tested on: T1, BRK
T1 construct: gene PTK6

[4] = tested on: BRSK1
[5] = tested on: BRSK2
[6] = tested on: BTK
[7] = tested on: BUB1
[8] = tested on: CAMK1B
[9] = tested on: CAMK1D
[10] = tested on: CAMK1G
[11] = tested on: CAMK1
[12] = tested on: CAMK2A
[13] = tested on: CAMK2B
[14] = tested on: CAMK2D
[15] = tested on: CAMK2G
[16] = tested on: CAMK4
[17] = tested on: CAMKK1
[18] = tested on: CAMKK2
[19] = tested on: CASK
[20] = tested on: T2, CDC2L1
T2 construct: gene CDK11B
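Note: KINOMEscan kinase panel screen.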

SMILES	%Inh [1] [%]	%Inh [2] [%]	%Inh [3] [%]	%Inh [4] [%]	%Inh [5] [%]	%Inh [6] [%]	%Inh [7] [%]	%Inh [8] [%]	%Inh [9] [%]	%Inh [10] [%]	%Inh [11] [%]	%Inh [12] [%]	%Inh [13] [%]	%Inh [14] [%]	%Inh [15] [%]	%Inh [16] [%]	%Inh [17] [%]	%Inh [18] [%]	%Inh [19] [%]	%Inh [20] [%]
O=C(Nc1ccccc1F)NC1CCN(c2ccnc(Nc3ccc(F)cc3)n2)CC1 [GSK1379800]	3	0	0	0	0	0	63	36	5	0	0	0	0	3	15	0	0	3	0	0
COc1cccc(-c2ccc3c(NC(=O)C4CC4)n[nH]c3n2)c1 [SB-710903]	0	0	3	8	3	29	82	11	0	0	0	100	100	8	9	0	6	7	23	0
c1ccc(-c2cnc3nccnn23)cc1 [AH20685]	0	33	22	0	0	6	0	0	0	0	0	0	0	0	0	0	1	0	4	0
O=C(Nc1cccc(-c2nn3ccccc3c2-c2ccnc(Nc3cccc(C(F)(F)F)c3)n2)c1)c1c(F)cccc1F [GSK292658]	52	43	41	0	0	50	45	33	0	0	4	0	0	5	0	0	16	3	0	0
COc1cc(Nc2nccc(N3CCC(NC(=O)Nc4cccc(C(C)=O)c4)C3)n2)cc(OC)c1OC (centres unmarked) [GSK1379753]	1	0	8	5	0	0	31	0	20	0	42	0	0	0	0	0	0	4	0	0
Cc1ccc(C(=O)N2CC[C@@H](O)C2)cc1-n1c(C)cc(OCc2ccc(F)cc2F)c(Br)c1=O	0	58	20	0	0	0	0	0	17	0	0	0	0	0	0	0	0	0	0	0
Oc1cc(Nc2ccnc3cc(I)ccc23)ccc1F [GW552771]	15	79	28	11	0	7	57	37	8	0	19	0	0	0	0	0	8	0	18	0
Cn1cc(-c2[nH]c3cc(NC(=O)[C@H](N)C4CCCCC4)cc4c3c2C=NNC4=O)cn1	13	39	14	31	61	94.2	100	87	90.4	0	49	68	15	76	73	0	60	56	6	2
Cl.c1ccc(-c2ccc3c(Nc4ccc5[nH]ccc5c4)ccnc3c2)nc1 [GW440138]	5	0	28	0	0	0	64	11	0	0	0	0	0	7	18	0	3	12	0	0
CN(c1ccc(NC(=O)Nc2cc(C(F)(F)F)ccc2F)cc1)c1ccnc(Nc2ccc(S(N)(=O)=O)cc2)n1 [GW809893]	71	66	76	15	8	25	0	0	38	0	48	0	4	1	9	0	16	15	35	88
O=C(Nc1cccc(-c2nn3ncccc3c2-c2ccnc(Nc3ccccc3)n2)c1)c1c(F)cccc1F [GSK198271]	89	90.9	94.5	4	0	99.4	32	9	25	11	39	0	0	13	8	0	0	8	3	0
COc1cccc(NC(=O)NC2CCN(c3ccnc(Nc4cc(OC)c(OC)c(OC)c4)n3)C2)c1 (centres unmarked) [GSK1379763]	2	5	0	0	0	0	18	35	4	17	26	0	0	13	38	0	40	36	15	1
Cc1ccc(S(=O)(=O)Nc2ccc(Nc3nccc(Nc4cccc5[nH]ncc45)n3)cc2)cc1 [GSK581271]	5	6	34	5	0	0	44	7	8	0	24	0	0	4	8	0	0	9	45	0
COc1cccc(C2=C(Nc3ccc(Cl)c(C(=O)O)c3)C(=O)NC2=O)c1 [SB-390769]	0	13	38	0	0	25	44	28	0	0	0	0	0	3	1	0	0	0	100	0
CN(C)S(=O)(=O)c1cc(-c2ccc3nccc(-c4cccc(S(N)(=O)=O)c4)c3c2)cnc1N [GSK1669921]	21	30	11	12	0	0	0	0	25	7	40	1	0	3	8	0	48	47	4	0
Cn1cc(-c2ccc3c(c2)CCN3C(=O)Cc2cccc(F)c2)c2c(N)ncnc21 [GSK2603358]	0	4	26	14	67	0	52	34	74	11	79	0	0	16	34	0	26	29	17	0
NCCCC(NC(=O)c1cc(Br)c(-c2ccnc3[nH]ccc23)s1)c1ccccc1.O=C(O)C(F)(F)F.O=C(O)C(F)(F)F (centres unmarked) [GSK1287544]	7	0	3	28	0	0	21	10	18	0	13	0	0	0	10	0	30	8	0	0
O=C(Nc1n[nH]c2nc(-c3ccc(O)cc3)ccc12)C1CC1 [SB-710363]	22	0	0	26	11	0	0	0	0	4	0	19	19	5	0	0	8	17	31	0
CCc1ccc(-c2ccc3c(c2)-c2c(cnn2C)S(=O)(=O)N3C)cc1	0	0	1	19	0	3	15	0	0	5	2	0	4	0	13	0	13	12	3	0
